This passage reports inhibition results from PubChem BioAssay AID485317 (Broad Institute, 2010).

SMILES strings stand for the structures. Among all 290,000 compounds or so, about 11,000 (3.8%) were called active. The sample holds actives, similar compounds and a random draw of the others, so the mix is not that of the screen.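 The calls were made as follows: active = mean replicate inhibition above about 79%, with every replicate also reaching it (limit read from the data); inconclusive = only one of the two criteria met; inactive = mean below limit and not every replicate reaching it.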

Chain of FAD-linked sulfhydryl oxidase ALR (Homo sapiens) (P55789 whole entry, looked up): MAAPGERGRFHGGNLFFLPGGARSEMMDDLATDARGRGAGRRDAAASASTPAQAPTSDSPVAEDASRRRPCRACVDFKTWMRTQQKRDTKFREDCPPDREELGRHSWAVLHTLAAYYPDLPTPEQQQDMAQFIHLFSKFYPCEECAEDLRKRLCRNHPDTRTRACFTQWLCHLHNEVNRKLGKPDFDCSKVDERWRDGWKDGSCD

The experiment has as its target FAD-linked sulfhydryl oxidase ALR (Homo sapiens) (UniProt P55789). Briefly: inhibitors of human ALR sulfhydryl oxidase, primary screen, biochemical, H2O2 detection, HRP-luminol luminescence, single point (AID 485317). Particulars: purified ALR, DTT oxidation, hits give high values, concentration not given here.
Broadly, the inhibition is the change of the read-out against control, counted positive when it falls. With `Cc1cccc(N=C2SC(C)CN2C(=O)CN2C(=O)NC3(CCCC3)C2=O)c1` (configuration not stated), the inhibition is 2.77% (inactive).

As for `CCc1nnc(NC(=O)c2cc(S(=O)(=O)N3CCCCC3)ccc2C)s1`, the inhibition is -5.04% (inactive).

Take `COC(=O)c1[nH]c2ccc(Br)cc2c1NC(=O)Oc1ccccc1`: the inhibition was 97.3% (active). The same measure for `COc1ccc(CCNC(=O)COC(=O)c2cnc(Cl)c(Cl)c2)cc1`: -2.44% (inactive); for `CCn1nnc2cc(C(=O)Nc3ccc(C(=O)OC(C)C)cc3)ccc21`: -0.266% (inactive); for `COc1ccc2ccn(C)c2c1`: 7.82% (inactive). The same measure for `COc1ccc(N2C(=O)CC(Sc3n[nH]c(-c4ccc(C)cc4)n3)C2=O)cc1` (configuration not stated): 98.9% (active).

With `Cc1ccc(C)c(S(=O)(=O)N2CCN(c3ncnc4sccc34)CC2)c1`, the inhibition is -13.7% (inactive).

For the compound `O=C(CCc1nc(-c2ccccc2)no1)Nc1cccc(C(=O)NC2CC2)c1`, the inhibition is 28.1% (inactive).

For the compound `COc1ccccc1N1CCN(C(=O)c2c(-c3c(Cl)cccc3Cl)noc2C)CC1`, the inhibition is 15.3% (inactive). The same measure for `COc1cc(OC)cc(-c2c(-c3cccs3)c3cc(-c4ccc(OC)cc4F)ccc3n2C)c1`: -3.91% (inactive); for `COC(=O)c1c(NC(=O)C2CC(C)=C(C)CC2C(=O)O)sc2c1CCCCC2` (configuration not stated): 94.2% (active). The same measure for `O=C(CNC(=O)C12CC3CC(CC(C3)C1)C2)OCC(=O)N1CCCCC1`: -2.51% (inactive). With `CCN(C(=O)COC(=O)Cc1c(F)cccc1Cl)c1c(N)n(Cc2ccccc2)c(=O)[nH]c1=O`, the inhibition is -2.58% (inactive). Next, `CC(OC(=O)c1ccc([N+](=O)[O-])cc1)C(=O)NCC1CCCCC1` (configuration not stated): -1.04% (inactive); `Cc1ccc(-c2ccnc3[nH]n(-c4ccccc4)c(=O)c23)cc1`: 1.8% (inactive); `O=C(C1Cc2ccccc2CN1C(=O)c1ccco1)N1CCN(c2ccccc2)CC1` (configuration not stated): 50.3% (inactive).

On to `Cc1cccc(CSc2nnc(C)c(=O)n2N)c1`, for which the inhibition was -4.99% (inactive). The same measure for `CCOC(=O)c1ccc(NC2Nc3cc(C)nn3S2)cc1` (configuration not stated): -10.5% (inactive); for `CN(C)C(CNC(=O)CCCOc1ccccc1)c1ccco1` (configuration not stated): 3.18% (inactive). The same measure for `CCC1=Nc2cc(C(=O)NCCN3CCCC3)ccc2Sc2ccc(C)cc21`: -17.3% (inactive); for `COC(=O)C(CC(=O)Nc1cc(C)ccc1C)Nc1ccccc1OC` (configuration not stated): 98.4% (active); for `Cc1ccc(-c2csc(NC(=O)c3cnccn3)n2)cc1C`: -0.38% (inactive).

Regarding `Cc1cc(C)c(-c2c(O)c3ccccc3n(C)c2=O)c(C)c1`, the inhibition is -13.7% (inactive). Next, `CCOC(=O)c1c(-c2ccc(-c3ccccc3)cc2)csc1NC(=O)CCC(=O)O`: 60.9% (inactive); `O=C(Nc1cc(S(=O)(=O)N2CCOCC2)ccc1N1CCOCC1)c1c(F)cccc1Cl`: 0.0766% (inactive); `COc1ccc(OCC(=O)NNC(=O)C2CCC2)cc1`: -2.8% (inactive). `Cc1nc2ccccc2c(=O)n1-c1ccc(NS(=O)(=O)c2ccc(F)cc2F)cc1`: the inhibition was -10.6% (inactive). Next, `O=C(Nc1cccc([N+](=O)[O-])c1)Nn1cnnc1`: -12.6% (inactive); `O=C(COc1cccnc1[N+](=O)[O-])Nc1ccc(Cl)cc1F`: -1.28% (inactive); `Cc1cc(N/N=C/c2ccccc2F)c2ccccc2n1`: 98.4% (active).

As to `Cc1ccc(C(=O)NCCNC(=O)c2ccccc2)cc1`, the inhibition was -3.69% (inactive). The same measure for `CC(C)n1c(NCc2c[nH]c3ccccc23)nc2ccccc21`: 97.9% (active). Next, `COc1ccc(NC(=O)CSc2ccc(-c3ccco3)nn2)c(OC)c1`: 0.2% (inactive).

For `O=C1CSC(c2ccccc2)N1c1nc(-c2ccc(Cl)cc2Cl)cs1` (configuration not stated), the inhibition was -3% (inactive). The same measure for `CC(C)(C)C(=O)c1cnc(Nc2ccccc2)s1`: 19.3% (inactive). The same measure for `O=S(=O)(ON(c1ccccc1)S(=O)(=O)c1ccccc1)c1ccccc1`: -14.1% (inactive).

For the compound `O=C(COC(=O)c1cccc(Cl)c1)Nc1ccc2[nH]c(=O)[nH]c2c1`, the inhibition was -0.957% (inactive). The same measure for `Cc1ccc(SC(=O)COc2ccc(C)c(C)c2)cc1`: 98.5% (active); for `CC(C)c1ccc(NC(=O)C2CCCN(S(=O)(=O)c3cccnc3)C2)cc1` (configuration not stated): 1.01% (inactive); for `CCC(C)N1C(=S)SC(C)(C)C1N(O)C(=O)NC1CCCCC1` (configuration not stated): -8.63% (inactive). For the compound `O=C(COC(=O)c1cc(S(=O)(=O)N2CCOCC2)ccc1F)NC1CC1`, the inhibition was -8.45% (inactive). The same measure for `CCCN(CC(=O)NC(=O)NC1CCCCC1)CC(=O)Nc1cc(Cl)ccc1Cl`: -2.78% (inactive); for `O=C(OCC(=O)N1CCCCC1)c1ccc(OC(F)(F)F)cc1`: -5.55% (inactive). On to `CCCCn1c(N)c(N(CC(C)C)C(=O)CN(C)S(=O)(=O)c2ccc(F)cc2)c(=O)[nH]c1=O`, for which the inhibition was -15.2% (inactive). With `COc1ccccc1CNS(=O)(=O)c1cc2c3c(c1)CCC(=O)N3CCC2`, the inhibition is -0.847% (inactive). Next, `COCCCn1c(CCC(=O)O)ccc1-c1ccc(F)cc1`: 22.3% (inactive). Regarding `C=CCn1c(SCC(=O)Nc2ccc(NC(C)=O)cc2)nc2sc(C)c(C)c2c1=O`, the inhibition is -2.72% (inactive).

In the case of `CC(C)NC(=O)NC(=O)COC(=O)c1ccc(NC(=O)CC#N)cc1`, the inhibition is 98.6% (active). Next, `CCOc1ccc(/C=N/NC(=O)C(C)Sc2ccccn2)cc1OCC` (configuration not stated): -8.94% (inactive); `CCOC(=O)C1Nc2ccc(C(F)(F)F)cc2C2C=CCC12` (configuration not stated): -11.3% (inactive). Turning to `O=C(O)Cc1ccc(NCc2ccccc2Cl)cc1`, the inhibition is 97.2% (active). Next, `O=C(CN1CCN(c2ccc(Cl)cc2)CC1)c1ccccc1`: 4.7% (inactive); `O=C(CN1CCOC1=O)N1CCCC(Nc2ccc(F)c(F)c2)C1` (configuration not stated): 12.5% (inactive).

For the compound `O=C(CSc1nc(C2CC2)nc2ccccc12)Nc1ccc2c(c1)OCCO2`, the inhibition is 40.9% (inactive). Next, `CCCN(CC1CC1)C(=O)COC(=O)c1ccc(C)cc1O`: 5.02% (inactive). The same measure for `CN(CC(=O)NCCc1ccc(S(N)(=O)=O)cc1)CC(=O)Nc1ccc(F)c(F)c1F`: -4.6% (inactive); for `O=[N+]([O-])c1ccccc1/C=C/CN1CCC(O)CC1`: -20.9% (inactive); for `O=C(NC1CCCCC1)c1ccc(CNc2c(N3CCOCC3)c(=O)c2=O)cc1`: 96.3% (active). As for `COc1ccc(N2CCN(C(=O)CN3C(=O)COc4ccccc43)CC2)cc1`, the inhibition was 38% (inactive). Next, `O=C(Cn1c(=O)sc2ccccc21)Nc1nc2c(s1)CCCC2`: 42.4% (inactive); `COCCCN(C(=O)CSCc1ccc(C)cc1)c1c(N)n(Cc2ccccc2)c(=O)[nH]c1=O`: 46.2% (inactive); `C=C(C)COc1ccc(-c2n[nH]c(C)c2-c2ccccc2OC)c(O)c1`: -0.153% (inactive). The same measure for `Cc1ccc(SC(CC(=O)c2ccc(C(C)(C)C)cc2)C(=O)O)cc1` (configuration not stated): 97.7% (active); for `Cc1ccccc1N1CC(C(=O)Nc2ccc3c(c2)OCO3)CC1=O` (configuration not stated): -35.2% (inactive). Next, `Nc1ccc(OCC(O)C[n+]2ccc(CCS(=O)(=O)[O-])cc2)cc1` (configuration not stated): 98.1% (active); `N#Cc1cccc(Nc2c3c(nc4ccccc24)CCCC3)c1`: -9.75% (inactive); `Cc1ccc(S(=O)(=O)NCCNC(C)c2ccc(Br)cc2)cc1` (configuration not stated): -1.35% (inactive).

`O=C(COC(=O)CSc1ccccc1)Nc1ccc(F)cc1F`: the inhibition is 0.233% (inactive). Next, `COc1ccc(S(=O)(=O)Nc2ccc3cn[nH]c3c2)cc1[N+](=O)[O-]`: -7.76% (inactive); `CN1CCN(c2nc(Nc3ccc(O)cc3)nc3ccccc23)CC1`: 98.9% (active). `CCCCN1C(=O)C(=O)N(CC(=O)Nc2cccc(C(C)=O)c2)C1=O`: the inhibition was 1.6% (inactive). The same measure for `CCOc1ccccc1Oc1cn[nH]c1-c1ccc(OC)cc1O`: 59.2% (inactive). The same measure for `CC(=O)C1=C(C)NC2=C(C(=O)CC(C)(C)C2)C1C` (configuration not stated): -3.96% (inactive); for `CSc1nc(C)cc(SC(C(C)=O)C(=O)Nc2ccccc2)n1` (configuration not stated): 92.7% (active); for `O=C(Nc1ccc2nc3n(c(=O)c2c1)CCCC3)c1ccc(Cl)nc1`: 0.685% (inactive). The same measure for `CCOC(=O)c1cccc(NC(=O)c2ccc(F)cc2F)c1`: 6.05% (inactive); for `CCOc1ccc2ccccc2c1/C=N/NC(=O)c1c(C)cc(C)[nH]c1=O`: -4.32% (inactive); for `COc1ccc(NC(=O)N(C)C[C@H]2Oc3ccc(NC(=O)C4CC4)cc3C(=O)N([C@H](C)CO)C[C@@H]2C)cc1`: -0.429% (inactive).

For `CCCC(O)(c1ccc(OC)cc1)C(CN(C)C)c1ccccc1` (configuration not stated), the inhibition is 98.6% (active). With `Cc1cc(N2CCN(c3ccccc3)CC2)nc(N2CCOCC2)n1`, the inhibition was 98.9% (active). With `Cc1noc(C)c1NC(=O)Nc1cccc2c1O[C@H](CN(C)S(=O)(=O)c1c(C)noc1C)[C@@H](C)CN([C@H](C)CO)C2=O`, the inhibition was 1.87% (inactive). Next, `CN(C(=O)CSc1nc(C2CC2)nc2ccccc12)c1nc(-c2ccccc2)cs1`: 98.6% (active); `CCOc1cc(/C=C(\C#N)c2nc(-c3cccs3)c(NC(C)=O)s2)ccc1O`: -22.4% (inactive); `Cc1ccc(CNS(=O)(=O)CCNC(=O)c2ccccc2)cc1`: 0.449% (inactive). The same measure for `CCOc1ccc(NC(=O)CN(C)C(=O)CCSc2ccc(F)cc2)cc1OCC`: -3.71% (inactive). Next, `COc1ccc(NC(=O)/C(C#N)=C\c2cc(OC)c(OCc3ccc(C(=O)O)cc3)cc2Br)cc1`: 98% (active); `CC(=O)Oc1cccc(N2C(=O)C3CC=C(Cl)CC3C2=O)c1` (configuration not stated): -19% (inactive). With `O=C(COC(=O)c1ccc2c(c1)OCCO2)NCc1ccccc1Cl`, the inhibition was 1.29% (inactive). Next, `COc1ccc(OC)c(Nc2nc(-c3ccc(O)c(O)c3)cs2)c1`: 94.7% (active); `COc1ccc(/C=N/Nc2nc3ccccc3o2)cc1OC`: -12.6% (inactive); `CCOc1cc(N2CCOCC2)c(OCC)cc1NC(=O)COc1cccc(Cl)c1`: -15.1% (inactive).
